Experimental data from PubChem BioAssay AID588511 (Johns Hopkins Ion Channel Center, 2011).
The campaign covered roughly 310,000 compounds. About 3,600 (1.2%) were called active.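 Rule for the calls: active = ratio plate-corrected score three or more library SD toward inhibition, starting fluorescence score within five deviations; inactive = the rest.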 The sample as a whole holds a higher share of actives than the screen did.

Target: Anoctamin-1 (Mus musculus) (UniProt Q8BHY3)
Experiment: blockers of mouse ANO1 Ca-activated Cl channel – cell-based, HTS, primary screen (AID 588511);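 for normalized B-score (activity score, 25-100; higher = stronger inhibition): score derived from kinetic fluorescence span divided by baseline fluorescence per well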
Details: HEK293 TMEM16A/YFP iodide influx fluorescence, ionomycin; at 10 µM

Sequence of Anoctamin-1 (Mus musculus) (Q8BHY3 whole entry, looked up): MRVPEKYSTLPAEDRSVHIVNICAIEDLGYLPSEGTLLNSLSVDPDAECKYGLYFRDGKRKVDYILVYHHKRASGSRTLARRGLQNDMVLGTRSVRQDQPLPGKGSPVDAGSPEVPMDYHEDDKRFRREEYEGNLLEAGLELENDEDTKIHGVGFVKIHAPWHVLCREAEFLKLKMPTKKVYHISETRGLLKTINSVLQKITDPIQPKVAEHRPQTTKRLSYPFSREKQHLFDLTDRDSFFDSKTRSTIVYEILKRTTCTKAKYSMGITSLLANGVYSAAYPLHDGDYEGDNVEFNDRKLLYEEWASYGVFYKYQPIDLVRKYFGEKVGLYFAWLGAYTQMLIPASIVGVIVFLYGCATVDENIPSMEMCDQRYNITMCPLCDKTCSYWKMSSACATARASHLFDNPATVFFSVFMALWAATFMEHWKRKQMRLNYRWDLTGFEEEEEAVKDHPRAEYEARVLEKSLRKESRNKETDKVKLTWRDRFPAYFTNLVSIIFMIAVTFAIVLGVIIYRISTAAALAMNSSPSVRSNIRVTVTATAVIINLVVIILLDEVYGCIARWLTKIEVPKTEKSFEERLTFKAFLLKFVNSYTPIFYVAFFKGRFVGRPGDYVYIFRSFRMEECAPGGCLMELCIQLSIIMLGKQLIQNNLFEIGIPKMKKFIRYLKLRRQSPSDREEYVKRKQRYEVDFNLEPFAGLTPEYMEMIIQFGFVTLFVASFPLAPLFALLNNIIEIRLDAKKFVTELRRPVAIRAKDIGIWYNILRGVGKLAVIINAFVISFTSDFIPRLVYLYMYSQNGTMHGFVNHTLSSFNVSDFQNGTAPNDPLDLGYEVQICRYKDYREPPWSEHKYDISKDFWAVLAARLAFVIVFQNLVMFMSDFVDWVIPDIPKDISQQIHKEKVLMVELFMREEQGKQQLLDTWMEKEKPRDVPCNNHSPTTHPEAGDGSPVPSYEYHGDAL

SMILES	normalized B-score (activity score, 25-100; higher = stronger inhibition)
Cc1ccc(-c2csc(-c3c[nH]c4ccccc34)n2)cc1	100 (active)
COc1ccc(CN(C)C(=O)CC(c2ccccc2)c2ccccc2)cc1	25 (active)
CCOc1ccc(NC(=O)CCCCCN2C(=O)[C@@H]3Cc4ccccc4CN3C2=O)cc1	inactive
COc1ccc(S(=O)(=O)N2CCCCC2)cc1NC(=O)C1CC(=O)N(c2ccc3c(c2)OCCO3)C1 (centres undefined)	inactive
COc1ccc(C(=O)OCC(=O)Nc2ccc3[nH]c(=O)[nH]c3c2)c(OC)c1OC	inactive
COC(=O)c1cc(OCC(=O)NC2CCCc3ccccc32)cc(C(=O)OC)c1 (centres undefined)	inactive
CCn1c(=O)c(=O)n(CC)c2cc(S(=O)(=O)N3CCc4ccccc43)ccc21	inactive
CCOC(=O)c1cc(NC(=O)c2ccc(Cl)cc2)c(=O)oc1-c1ccccc1	inactive
CCCCn1c(SCC(=O)N2CCC(C(=O)OCC)CC2)nc2cc(S(N)(=O)=O)ccc21	inactive
COc1ccc(C2C(C(C)=O)=C(O)C(=O)N2c2nccs2)cc1 (centres undefined)	inactive
C=CCSc1nsc(NC(=O)Nc2cccc(C(C)=O)c2)n1	100 (active)
O=C(NCc1ccccn1)C1CCN(S(=O)(=O)c2ccc(Br)cc2)CC1	inactive
CCNC(=O)CSc1nc(-c2ccccc2)cs1	inactive
COc1ccc(S(=O)(=O)N2CCCCCC2)cc1C(=O)N(C)Cc1cccc(OC)c1OC	inactive
COc1cccc(CNS(=O)(=O)c2ccc3c(c2)CC(C)N3C(=O)C2CCC2)c1 (centres undefined)	100 (active)
CCOC(=O)Cc1c(C)nc2c(C#N)c(C)nn2c1C	inactive
COc1ccc(NC(=S)NCc2cccs2)c(OC)c1	inactive
CC1(C)CC(=O)C=C(N2CCCC2)C1	inactive
COc1cccc(N(C(=O)c2ccn[nH]2)C2(C(=O)Nc3c(C)cccc3C)CCCCC2)c1	inactive
O=C1CC(C(F)(F)C(F)(F)C(F)(F)C(F)(F)F)=Nc2ccccc2N1	inactive
CCC1(C)Cc2c(sc3[nH]c(=S)n(Cc4ccccc4)c(=O)c23)CO1 (centres undefined)	inactive
CC(C)C[C@@H](COc1ccccc1)N1CCN(CC(C)C)CCC1=O	inactive

SMILES	normalized B-score (activity score, 25-100; higher = stronger inhibition)
COc1ccc(C(=O)NNC(=S)NC(=O)c2ccccc2)cc1	inactive
CC(=O)c1cccc(NC(=O)N2CCCC2C(=O)NCCC(C)C)c1 (centres undefined)	25 (active)
Cc1cc(C)c(S(=O)(=O)c2cc(F)ccc2C)c(=O)[nH]1	inactive
O=C1CC(c2ccccc2)=NN1c1ccc([N+](=O)[O-])cc1	100 (active)
CN1C(=O)/C(=C\c2cc(Br)cs2)c2ccccc21	inactive
CS(=O)(=O)N(CC(=O)N1CCOCC1)c1cccc(Cl)c1Cl	inactive
Cc1ccc(N2CC(C(=O)Nc3ccc(S(=O)(=O)N4CCCC4)cc3)CC2=O)cc1C (centres undefined)	inactive
O=C(CCS(=O)(=O)c1ccc2c(c1)NC(=O)CS2)NCc1ccccc1Cl	inactive
CCN(CC)S(=O)(=O)c1ccc(Cl)c(NC(=O)c2ccncc2)c1	inactive
CC1CCCCC1NC(=O)CN1CCC(O)(c2ccc3c(c2)OCO3)CC1 (centres undefined)	inactive
Cc1cccc(-n2c(=O)c3c(C)c(C)sc3n(CC(N)=O)c2=O)c1	inactive
CS(=O)(=O)N(CC(=O)N1CCN(c2cccc(Cl)c2)CC1)c1ccccc1	inactive
CSCc1ccc(C(=O)Nc2cc(C)cc(C)c2)cc1	inactive
Cc1csc(=Nc2ccccc2)n1CCO	inactive
COCCn1c(Cc2cccn2C)nnc1SCC(=O)Nc1nccs1	inactive
Cc1ccc(NC(=O)CSc2nn3c(=O)c(C)nnc3s2)cc1Cl	inactive
COc1cc(Cl)c(C)cc1NC(=O)CN1CCCCCC1	inactive
COc1ccc(CNC(=O)CN(Cc2ccccc2Cl)C(=O)c2csnn2)cc1	inactive
Cn1c(SCc2ccc(F)cc2)nnc1-c1ccncc1	inactive
Cc1n[nH]c(=O)n1-c1ccc(Oc2ccccc2)cc1	inactive
COc1ccc(S(=O)(=O)NCCc2c[nH]c3ccccc23)cc1OC	inactive
COc1ccc(CCNC(=O)c2ccccc2OCc2ccccc2)cc1	inactive

SMILES	normalized B-score (activity score, 25-100; higher = stronger inhibition)
Cc1[nH]n(-c2cccc(Cl)c2)c(=O)c1/C=N/n1c(C)nc2ccccc2c1=O	inactive
COc1ccccc1CNC(=O)CSc1nc(=O)n(Cc2ccncc2)c2c1CCC2	inactive
C#CCO[C@@H]1C[C@H](n2cnc3c(=O)[nH]c(NC(=O)C(C)C)nc32)O[C@@H]1CO	inactive
O=C(Nc1ccc(Cl)cc1)/C(=C1\CCCN1)[N+](=O)[O-]	inactive
O=C(Nc1cccc(Cl)c1Cl)c1ccccc1NC(=O)C1CC=CCC1C(=O)O (centres undefined)	inactive
CC(NC(=O)c1ccco1)C(=O)Nc1nc(-c2ccccn2)cs1 (centres undefined)	100 (active)
CCNC(=O)c1ccc(OCC(=O)Nc2ccc(F)cc2)c(OC)c1	inactive
O=C(Cc1ccc(Cl)c(Cl)c1)Nc1ccc(SC(F)F)cc1	inactive
COc1cccc(CNCCc2c[nH]c3ccccc23)c1OCc1ccccc1F	100 (active)
CC12CCC(C(=O)N(c3cccc(Cl)c3)C1=O)C2(C)C (centres undefined)	inactive
O=C(CCCN1C(=O)c2cccc3cccc(c23)C1=O)N1CCN(Cc2ccc3c(c2)OCO3)CC1	100 (active)
Cn1c(SCC(=O)N2CCCCC2)nc2c(c1=O)SCC2	inactive
NC(=O)c1c(Nc2nc3c(F)cccc3s2)sc2c1CCCC2	25 (active)
O=C(NCCN1CCOCC1)c1ccc2c(c1)N(Cc1ccc(Cl)cc1)CCS2	inactive
Cc1cnc(C)c(N2CCN(C(=O)C3CCC(=O)N(CCc4cccc(F)c4)C3)CC2)n1 (centres undefined)	inactive
COc1ccc(N(CC(=O)NC2CCCCC2)C(=O)CNC(=O)c2ccco2)c(OC)c1	inactive
O=S(=O)(N1CCCCC1)N1CCNCC1	inactive
O=C(Nc1nc2ccc([N+](=O)[O-])cc2s1)c1ccc(S(=O)(=O)N2CCCc3ccccc32)cc1	100 (active)
CC(=O)N(C1=C(Cl)C(=O)c2ccccc2C1=O)c1ccc(C(=O)O)cc1	100 (active)
CC(=O)c1cccc(NC(=O)N2CCCC2C(=O)NCCc2ccccc2)c1 (centres undefined)	inactive
COc1ccc(-n2c(C)cc(C(=O)COC(=O)c3cc(OC)c(OC)cc3NC(=O)c3cccs3)c2C)cc1	inactive
COc1cccc(/C=C/C(=O)Nc2ccc3c(c2)OCCO3)c1	inactive

SMILES	normalized B-score (activity score, 25-100; higher = stronger inhibition)
CCOC(=O)C1CCN(c2ncnc3c2oc2ccc(Br)cc23)CC1	100 (active)
O=C(NCc1ccc(Cl)cc1)NCc1ccc(Cl)cc1	inactive
Cc1ccc(S(=O)(=O)c2ccc(Oc3ccccc3)cc2)cc1	100 (active)
COC(=O)[C@@H]1CC(O)CN1C(=O)C12CC3CC(CC(C3)C1)C2 (some centres undefined)	inactive
COc1cccc(-c2nnc(NC(=O)c3ccc(S(=O)(=O)N(CC(C)C)CC(C)C)cc3)o2)c1	100 (active)
CC(C)(C)c1ccc(CCC2OCC(CN3CCOCC3)O2)cc1 (centres undefined)	inactive
CCN(CC)C(=O)CSC(Nc1cccc(F)c1)=C(C#N)C#N	inactive
Cc1ccc(CN(C)CC(=O)Nc2cccc([N+](=O)[O-])c2)o1	inactive
O=C(CN1C(=O)S/C(=C\c2ccccc2F)C1=O)NCCCn1ccnc1	inactive
Cc1ccc(-c2nn(-c3ccc(F)cc3)cc2C(=O)NCC(c2cccs2)N2CCOCC2)cc1 (centres undefined)	inactive
Cc1c(NS(=O)(=O)c2ccc(NC3CCCC3)c([N+](=O)[O-])c2)c(=O)n(-c2ccccc2)n1C	inactive
CC(=O)NCCc1nc2cc(NC(=O)c3ccccc3)ccc2n1C	inactive
N#CC1=C(SCc2ccccc2)NC(=O)C(C#N)C12CCCC2 (centres undefined)	25 (active)
COc1ccc(CCNC(=O)C2CCCN(Cc3nc(-c4cccc(Cl)c4)oc3C)C2)cc1OC (centres undefined)	100 (active)
CC(=O)N1CCCc2cc(S(=O)(=O)N3CCCC(C(=O)N4CCN(c5cccc(Cl)c5)CC4)C3)ccc21 (centres undefined)	100 (active)
O=C(Nc1cccc(Cl)c1)Nc1ccccc1NS(=O)(=O)c1cccs1	100 (active)
Cc1ccc(NC(=O)C(=O)NCc2ccc(/C=N/NC(=O)c3c(C)nc4cc(C)ccn34)o2)cc1	inactive
Cc1noc(C)c1-c1nc(CSc2ccc(Cl)cc2)no1	inactive
COc1cccc(OC)c1C(=O)Nc1sc2c(c1C(N)=O)CCCC2	inactive
Cc1ccc(CNC(=O)C2CCCN2C(=O)NCc2ccccc2)cc1 (centres undefined)	inactive
CC1CN(C(=S)Nc2cccc(F)c2)CC(C)O1 (centres undefined)	inactive
COc1cc(NC(=O)c2ccccc2NS(=O)(=O)c2ccc(Cl)s2)cc(OC)c1	100 (active)

SMILES	normalized B-score (activity score, 25-100; higher = stronger inhibition)
CC(=O)c1c(C)[nH]c(C(=O)COC(=O)CCOc2ccc(C)cc2)c1C	inactive
O=C(Nc1cccnc1)c1noc2c1CCCCC2	inactive
COC(=O)c1ccc(COC(=O)C2CCN(S(=O)(=O)c3c(Cl)cccc3Cl)CC2)o1	inactive
Cc1oc(-c2ccccc2F)nc1CS(=O)CC(=O)NCCN1CCCCC1C (centres undefined)	inactive
CCCC(=O)Nc1ccccc1N1CCN(C(=O)c2ccccc2)CC1	25 (active)
COC(c1ccccc1)(c1ccccc1)C(Oc1nc(C)cc(C)n1)C(=O)O (centres undefined)	inactive
S=C(NCCc1ccccc1)Nc1ccccc1	inactive
Cc1ccccc1NC(=O)NCC1CCN(Cc2cccc(Cl)c2)CC1	inactive
COc1ccc(/C(C)=N\NC(=O)c2ccc(-c3ccccc3)cc2)c(F)c1	inactive
COc1ccccc1CNC(=O)Cn1c(=O)oc2cc(Cl)ccc21	inactive
CCCOc1ccc(-c2nc(N)n[nH]2)cc1	inactive
CCn1nccc1C(=O)Nc1ccc(Cl)c(Cl)c1	inactive
CCC(=O)Nc1ccc2nc(C)n(Cc3ccccc3Cl)c(=O)c2c1	100 (active)
O=C(Nc1nnc(S(=O)(=O)N2CCCCCC2)s1)c1cccc(Br)c1	inactive
Cc1ccc(NC(=O)Cn2c(=O)n(CCC(=O)NC3CCN(Cc4ccccc4)CC3)c(=O)c3ccccc32)cc1	inactive
O=C(NC(Nc1nc2ccc([N+](=O)[O-])cc2s1)(C(F)(F)F)C(F)(F)F)c1ccccc1	100 (active)
COc1ccc(OC)c2sc(NC(=O)C3COc4ccccc4O3)nc12 (centres undefined)	inactive
CCNC(=O)CC1C(=O)N(c2ccc(F)cc2)C(=O)N1CCc1sccc1C (centres undefined)	inactive
COc1cccc(OC)c1C(=O)Nc1c(C(=O)N2CCN(c3ccccn3)CC2)oc2ccccc12	inactive
Cc1cc(/C=C2\SC(=O)N(C)C2=O)c(C)n1-c1cccc(C(=O)O)c1	inactive
O=C(Nc1ccnn1C1CCN(C/C=C/c2ccc(F)cc2)CC1)C1CCCC1	inactive
